# Test results published in PubChem BioAssay (Tox21).
# Inconclusive results are not listed. Entries that show only a call come without a potency. The source made the active and inactive calls. Unless noted, calls follow the shape of the dose curve; as a rule, active = well fitted curve in the direction sought with a large enough effect in the repeat runs; inconclusive = weak or mixed curves; inactive = no such curve, though single readings can be large; an effect the other way counts as inactive or inconclusive.
# Key:
# [1] = target: Aryl hydrocarbon receptor (Homo sapiens) (UniProt P35869); assay: qHTS assay to identify small molecule that activate the aryl hydrocarbon receptor (AhR) signaling pathway (AID 743085); also: nearly all actives have a fitted effect of over 15% in size; also: potency is read from the fitted curve at half-maximal effect;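 as to activation: HG2L7.5c1 human HepG2 liver cells with stably integrated DRE-driven firefly reporter; series mostly up to about 70 µM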
# Chain of Aryl hydrocarbon receptor (Homo sapiens) (P35869 whole entry, looked up): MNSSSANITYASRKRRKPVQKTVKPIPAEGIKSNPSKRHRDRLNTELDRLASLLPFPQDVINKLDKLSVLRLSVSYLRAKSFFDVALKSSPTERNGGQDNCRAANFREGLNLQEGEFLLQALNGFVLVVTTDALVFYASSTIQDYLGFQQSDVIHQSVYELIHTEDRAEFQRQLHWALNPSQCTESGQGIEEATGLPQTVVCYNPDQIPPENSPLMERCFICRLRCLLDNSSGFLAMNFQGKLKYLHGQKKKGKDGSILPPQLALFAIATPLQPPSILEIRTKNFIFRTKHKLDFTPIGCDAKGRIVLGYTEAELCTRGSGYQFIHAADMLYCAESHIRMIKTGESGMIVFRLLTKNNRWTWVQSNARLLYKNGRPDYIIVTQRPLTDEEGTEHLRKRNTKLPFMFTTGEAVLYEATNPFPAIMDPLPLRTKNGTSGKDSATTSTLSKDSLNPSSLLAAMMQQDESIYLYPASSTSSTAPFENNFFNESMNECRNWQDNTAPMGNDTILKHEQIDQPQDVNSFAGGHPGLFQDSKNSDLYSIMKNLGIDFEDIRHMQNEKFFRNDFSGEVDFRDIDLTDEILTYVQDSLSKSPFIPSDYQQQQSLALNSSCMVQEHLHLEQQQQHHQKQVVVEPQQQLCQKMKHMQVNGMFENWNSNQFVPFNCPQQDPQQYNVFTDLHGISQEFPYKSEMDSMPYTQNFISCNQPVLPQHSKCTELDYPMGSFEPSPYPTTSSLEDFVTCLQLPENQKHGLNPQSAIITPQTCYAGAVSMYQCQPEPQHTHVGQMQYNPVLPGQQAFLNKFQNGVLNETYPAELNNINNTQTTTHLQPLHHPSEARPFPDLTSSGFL
# Outline: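 Reporter assay in engineered HepG2 line HG2L7.5c1, whose plasmid carries twenty dioxin responsive elements upstream of firefly luciferase. Treatment lasted 24 h at 37C; ONE-Glo luminescence gauged induction.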
# [2] = qHTS assay to identify small molecule that activate the aryl hydrocarbon receptor (AhR) signaling pathway - cell viability counter screen (AID 743086); also: nearly all actives have a fitted effect of over 45% in size; also: potency is read from the fitted curve at half-maximal effect
# Outline: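 Cytotoxicity counter screen: CellTiter-Fluor signal (30 min, 37 C) in 4000 HepG2 cells/well carrying the DRE-luciferase reporter, following 24 h compound exposure at 37 C.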
# [3] = target: Peroxisome proliferator-activated receptor gamma (Homo sapiens) (UniProt P37231); assay: qHTS assay to identify small molecule agonists of the peroxisome proliferator-activated receptor gamma (PPARg) signaling pathway (AID 743094; active = well fitted activation curve with a large enough effect in the signal ratio in the repeat runs, not every such curve was filed as active; the % refers to the signal ratio)
# Chain of Peroxisome proliferator-activated receptor gamma (Homo sapiens) (P37231 whole entry, looked up): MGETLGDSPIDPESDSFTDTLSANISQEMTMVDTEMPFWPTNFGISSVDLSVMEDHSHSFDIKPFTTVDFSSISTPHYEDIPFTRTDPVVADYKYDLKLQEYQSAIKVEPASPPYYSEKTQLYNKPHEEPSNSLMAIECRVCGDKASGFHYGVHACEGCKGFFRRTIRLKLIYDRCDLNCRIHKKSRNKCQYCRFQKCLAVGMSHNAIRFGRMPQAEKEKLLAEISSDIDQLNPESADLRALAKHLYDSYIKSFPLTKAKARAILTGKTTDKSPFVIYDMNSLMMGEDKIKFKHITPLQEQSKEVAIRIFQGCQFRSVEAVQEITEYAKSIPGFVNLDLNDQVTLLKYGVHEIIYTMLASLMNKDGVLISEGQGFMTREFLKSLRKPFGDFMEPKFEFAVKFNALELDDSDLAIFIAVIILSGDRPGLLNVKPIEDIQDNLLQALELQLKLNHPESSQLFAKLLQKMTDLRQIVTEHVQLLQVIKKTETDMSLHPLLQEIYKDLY
# Outline: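 Fluorescence-based beta-lactamase readout in HEK293H PPARg UAS-bla cells after 17 h compound exposure (37C) and 1 h B/G FRET substrate incubation at room temperature.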
# [4] = qHTS assay to identify small molecule antagonists of the peroxisome proliferator-activated receptor gamma (PPARg) signaling pathway - cell viability counter screen (AID 743194); also: nearly all actives have a fitted effect of over 55% in size; also: potency is read from the fitted curve at half-maximal effect
# Outline: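 Viability was measured as CellTiter-Glo luminescence in GeneBLAzer PPARg UAS-bla HEK293H cells. These cells had been exposed 17 h at 37 C to compounds together with rosiglitazone at 50 nM final, with the beta-lactamase readout taken in the same wells.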
# [5] = qHTS assay for small molecule agonists of the antioxidant response element (ARE) signaling pathway - cell viability counter screen (AID 743203; calls by dose curve; also: nearly all actives have a fitted effect of over 55% in size; also: potency is read from the fitted curve at half-maximal effect)
# Outline: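 Parallel cytotoxicity read-out for the ARE-bla screen: HepG2 reporter cells, 16 hrs with compounds, then CellTiter-Glo luminescence.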
# [6] = qHTS assay for small molecule activators of the heat shock response signaling pathway - cell viability counter screen (AID 743209); also: nearly all actives have a fitted effect of over 50% in size
# Outline: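 To flag cytotoxic compounds, HSE-bla HeLa cells plated at 1500 cells/well were dosed for 5 h at 37 C, followed by the reporter FRET read and then CellTiter-Glo, with luminescence recorded 30 min after reagent addition.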
# [7] = qHTS assay to identify small molecule agonists of the peroxisome proliferator-activated receptor delta (PPARd) signaling pathway - cell viability counter screen (AID 743211); also: nearly all actives have a fitted effect of over 55% in size; also: potency is read from the fitted curve at half-maximal effect
# Outline: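 Multiplexed format: after the 2 h room-temperature LiveBLAzer B/G FRET step, CellTiter-Glo was added to the same wells. Luminescence after 30 min gave cell viability; compound exposure was 17 h at 37C.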
# [8] = target: Peroxisome proliferator-activated receptor delta (Homo sapiens) (UniProt Q03181); assay: qHTS assay to identify small molecule agonists of the peroxisome proliferator-activated receptor delta (PPARd) signaling pathway (AID 743212; calls by dose curve;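 also: HEK293H cells with PPARd UAS beta-lactamase reporter GeneBLAzer system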)
# Chain of Peroxisome proliferator-activated receptor delta (Homo sapiens) (Q03181 whole entry, looked up): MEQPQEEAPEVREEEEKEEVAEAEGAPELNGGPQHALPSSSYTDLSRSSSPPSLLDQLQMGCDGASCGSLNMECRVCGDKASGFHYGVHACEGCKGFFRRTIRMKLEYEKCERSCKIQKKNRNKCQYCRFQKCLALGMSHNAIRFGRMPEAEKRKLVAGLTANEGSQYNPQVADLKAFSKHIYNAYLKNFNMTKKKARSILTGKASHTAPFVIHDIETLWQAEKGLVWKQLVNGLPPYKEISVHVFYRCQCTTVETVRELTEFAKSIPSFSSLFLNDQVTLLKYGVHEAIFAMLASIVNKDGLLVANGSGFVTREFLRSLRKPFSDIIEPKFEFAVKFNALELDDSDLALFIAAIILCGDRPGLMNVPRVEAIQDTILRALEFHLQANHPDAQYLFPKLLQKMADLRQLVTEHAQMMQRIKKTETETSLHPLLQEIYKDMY
# Outline: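 Steps: seed PPARd-bla HEK293H cells; incubate 5 h, 37 C, 5% CO2; add compounds in DMSO; incubate, 37 C; add LiveBLAzer B/G FRET substrate; hold 2 h at room temperature; measure fluorescence.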
# [9] = target: Peroxisome proliferator-activated receptor delta (Homo sapiens) (UniProt Q03181); assay: qHTS assay to identify small molecule antagonists of the peroxisome proliferator-activated receptor delta (PPARd) signaling pathway (AID 743215; active = well fitted inhibition curve with a large enough effect in the signal ratio in the repeat runs, not every such curve was filed as active; the % refers to the signal ratio;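 also: cells stimulated with agonist L165041 at 300 nM final during compound exposure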; also: potency is read from the fitted curve at half-maximal effect)
# Outline: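 Screen format: qHTS, antagonist mode. HEK293H PPARd-bla cells received compound and 300 nM L165041 (final), 17 h, 37 C. Beta-lactamase detected via FRET substrate fluorescence, 2 h, room temperature.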
# [10] = target: Bile acid receptor (Homo sapiens) (UniProt Q96RI1); assay: qHTS assay to identify small molecule antagonists of the farnesoid-X-receptor (FXR) signaling pathway (AID 743217; active = well fitted inhibition curve with a large enough effect in the signal ratio in the repeat runs, not every such curve was filed as active; the % refers to the signal ratio)
# Chain of Bile acid receptor (Homo sapiens) (Q96RI1 whole entry, looked up): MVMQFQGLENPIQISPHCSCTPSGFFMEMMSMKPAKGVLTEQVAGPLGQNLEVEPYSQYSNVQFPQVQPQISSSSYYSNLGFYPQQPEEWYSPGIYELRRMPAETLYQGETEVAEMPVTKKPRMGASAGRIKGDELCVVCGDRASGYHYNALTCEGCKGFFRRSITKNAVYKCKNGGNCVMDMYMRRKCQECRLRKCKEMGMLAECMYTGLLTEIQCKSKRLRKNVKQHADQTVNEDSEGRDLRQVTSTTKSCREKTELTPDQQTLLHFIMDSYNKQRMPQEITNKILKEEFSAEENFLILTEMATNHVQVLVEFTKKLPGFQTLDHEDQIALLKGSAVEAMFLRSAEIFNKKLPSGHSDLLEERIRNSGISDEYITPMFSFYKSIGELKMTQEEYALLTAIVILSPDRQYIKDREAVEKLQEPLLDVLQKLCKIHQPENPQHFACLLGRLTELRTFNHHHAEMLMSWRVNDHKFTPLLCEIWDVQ
# Outline: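 Quantitative HTS, beta-lactamase reporter format: FXR-UAS-bla HEK 293T cells co-treated 16 h at 37 °C with compounds and 50 uM final chenodeoxycholic acid, then read by B/G FRET fluorescence.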
# [11] = target: Bile acid receptor (Homo sapiens) (UniProt Q96RI1); assay: qHTS assay to identify small molecule agonists of the farnesoid-X-receptor (FXR) signaling pathway (AID 743220; active = well fitted activation curve with a large enough effect in the signal ratio in the repeat runs, not every such curve was filed as active; the % refers to the signal ratio)
# Outline: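 FXR-UAS-bla HEK 293T cells carrying a UAS-driven beta-lactamase reporter were plated for 5 h at 37C/5% CO2, then exposed to DMSO-dissolved Tox21 10K compounds for 16 h at 37C. A LiveBLAzer B/G FRET substrate was loaded for 2 h at room temperature before fluorescence reading.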
# [12] = qHTS assay to identify small molecule antagonists of the farnesoid-X-receptor (FXR) signaling pathway - cell viability counter screen (AID 743221; active = well fitted cell-killing curve with a large enough effect in the repeat runs, not every such curve was filed as active; also: nearly all actives have a fitted effect of over 50% in size; also: potency is read from the fitted curve at half-maximal effect)
# Outline: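 CellTiter-Glo, 30 min RT, luminescence; same wells as the LiveBLAzer FRET read. Cells: FXR-UAS-bla HEK 293T. Treatment: compound with chenodeoxycholic acid 50 uM final, 16 h at 37 C.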
# [13] = target: Vitamin D3 receptor (Homo sapiens) (UniProt P11473); assay: qHTS assay to identify small molecule agonists of the vitamin D receptor (VDR) signaling pathway (AID 743222; calls by dose curve)
# Chain of Vitamin D3 receptor (Homo sapiens) (P11473 whole entry, looked up): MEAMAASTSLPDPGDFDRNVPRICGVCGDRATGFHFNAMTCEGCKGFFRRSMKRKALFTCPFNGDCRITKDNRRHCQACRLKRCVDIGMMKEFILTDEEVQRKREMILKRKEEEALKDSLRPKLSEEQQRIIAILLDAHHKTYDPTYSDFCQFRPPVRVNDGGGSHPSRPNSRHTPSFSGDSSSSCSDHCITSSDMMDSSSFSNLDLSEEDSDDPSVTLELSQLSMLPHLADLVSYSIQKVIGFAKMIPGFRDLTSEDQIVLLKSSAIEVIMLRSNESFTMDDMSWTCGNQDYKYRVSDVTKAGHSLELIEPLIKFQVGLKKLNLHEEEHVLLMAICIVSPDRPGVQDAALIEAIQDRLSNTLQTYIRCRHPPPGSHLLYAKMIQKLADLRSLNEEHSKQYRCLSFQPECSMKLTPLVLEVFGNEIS
# Outline: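 Using LiveBLAzer B/G FRET detection, agonism was scored in VDR-bla cells exposed overnight (16 h, 37C) to DMSO-dissolved compounds; substrate incubation was 2 h at room temperature.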
# [14] = qHTS assay to identify small molecule agonists of the vitamin D receptor (VDR) signaling pathway - cell viability counter screen (AID 743224); also: nearly all actives have a fitted effect of over 50% in size; also: potency is read from the fitted curve at half-maximal effect
# Outline: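 Counter screen for cytotoxicity: VDR-bla cells at 2,000 cells/well, 16 h compound exposure, then CellTiter-Glo luminescence after the beta-lactamase measurement.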
# [15] = qHTS assay for small molecule activators of the heat shock response signaling pathway (AID 743210; active = well fitted activation curve with a large enough effect in the signal ratio in the repeat runs, with a control signal flat, not every such curve was filed as active; the % refers to the signal ratio;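 also: HeLa cells with beta-lactamase reporter driven by heat shock elements; series mostly up to about 63 µM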)
# Outline: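 Fluorescence from a cleaved B/G FRET substrate (2.5 h, room temp) reports HSE-driven beta-lactamase in HeLa cells treated 5 h at 37 C with DMSO-dissolved compounds.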
# [16] = qHTS assay to identify small molecule antagonists of the peroxisome proliferator-activated receptor delta (PPARd) signaling pathway - cell viability counter screen (AID 743213); also: nearly all actives have a fitted effect of over 50% in size; also: potency is read from the fitted curve at half-maximal effect
# Outline: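 In this counter screen, HEK293H cells carrying a UAS-beta-lactamase reporter are co-treated with test compounds and 300 nM L165041 (final) for 17 h at 37 C; cell viability is quantified by CellTiter-Glo luminescence.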
# [17] = qHTS assay to identify small molecule agonists of the farnesoid-X-receptor (FXR) signaling pathway - cell viability counter screen (AID 743218); also: nearly all actives have a fitted effect of over 45% in size; also: potency is read from the fitted curve at half-maximal effect
# Outline: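 Same-well cytotoxicity check on FXR-UAS-bla HEK 293T cells: 5 h attachment, 16 h compound at 37 C, CellTiter-Glo luminescence read at room temperature after 30 min.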
# [18] = target: Peroxisome proliferator-activated receptor gamma (Homo sapiens) (UniProt P37231); assay: qHTS assay to identify small molecule antagonists of the peroxisome proliferator-activated receptor gamma (PPARg) signaling pathway (AID 743191; calls by dose curve; also: series mostly up to about 63 µM; nearly all actives have a fitted effect of over 30% in size)
# Outline: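 Beta-lactamase reporter under UAS control in HEK293H PPARg-bla cells; compound treatment 17 h at 37C. Read-out: fluorescence intensity after 1 h room-temperature incubation with LiveBLAzer B/G FRET substrate.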
# [19] = qHTS assay for small molecule agonists of the antioxidant response element (ARE) signaling pathway (AID 743202; active = well fitted activation curve with a large enough effect in the signal ratio in the repeat runs, not every such curve was filed as active; the % refers to the signal ratio; also: potency is read from the fitted curve at half-maximal effect)
# Outline: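 Beta-lactamase reporter activity, read as fluorescence intensity, reflects ARE/Nrf2 pathway induction in HepG2 cells after 16 h compound exposure at 37 C; substrate loading was 2 h at room temperature.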
# [20] = target: Vitamin D3 receptor (Homo sapiens) (UniProt P11473); assay: qHTS assay to identify small molecule antagonists of the vitamin D receptor (VDR) signaling pathway (AID 743223; active = well fitted inhibition curve with a large enough effect in the signal ratio in the repeat runs, not every such curve was filed as active; the % refers to the signal ratio)
# Outline: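 After VDR-bla cells are plated and left 4 h at 37C, DMSO-dissolved compounds and 3 nM (final) calcitriol agonist are added. Incubation continues 16 h at 37C; FRET beta-lactamase substrate then develops 2 h at room temperature.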
Compound,Potency [1],Potency [2],Potency [3],Potency [4],Potency [5],Potency [6],Potency [7],Potency [8],Potency [9],Potency [10],Potency [11],Potency [12],Potency [13],Potency [14],Potency [15],Potency [16],Potency [17],Potency [18],Potency [19],Potency [20]
O=C(c1ccc(O)cc1O)c1ccc(O)cc1O,21.7 µM (active),inactive,inactive,inactive,inactive,inactive,inactive,inactive,inactive,inactive,inactive,inactive,inactive,inactive,,,,,,
CN1CCN(CCC(=O)N2c3ccccc3Sc3ccc(C(F)(F)F)cc32)CC1,inactive,18.8 µM (active),inactive,33.5 µM (active),29.8 µM (active),inactive,11.9 µM (active),inactive,29.8 µM (active),,inactive,33.5 µM (active),inactive,21.1 µM (active),inactive,16.8 µM (active),21.1 µM (active),,,
CCC(N)(CO)CO,inactive,inactive,inactive,inactive,inactive,inactive,inactive,inactive,inactive,,,inactive,inactive,inactive,inactive,,inactive,inactive,,
Oc1ccc2c(c1)-c1ccccc1C2,15.4 µM (active),inactive,inactive,inactive,inactive,inactive,,inactive,inactive,inactive,inactive,inactive,inactive,inactive,inactive,inactive,inactive,,4.86 µM (active),inactive
CCCCN1CCCC[C@H]1C(=O)Nc1c(C)cccc1C,inactive,inactive,inactive,inactive,inactive,inactive,,inactive,inactive,,,inactive,inactive,inactive,inactive,,inactive,,,
CCCCN(CCCC)C(=O)N(CCCC)CCCC,inactive,inactive,inactive,inactive,inactive,inactive,inactive,inactive,inactive,inactive,,inactive,inactive,inactive,inactive,inactive,inactive,inactive,,
CSc1cnc(C)cn1,inactive,inactive,inactive,inactive,inactive,inactive,inactive,inactive,inactive,,,inactive,,inactive,inactive,inactive,inactive,inactive,,
O=C(NO)C1(NS(=O)(=O)c2ccc(Oc3ccc(F)cc3)cc2)CCOCC1,inactive,inactive,inactive,inactive,inactive,,inactive,inactive,inactive,,,inactive,,inactive,inactive,inactive,inactive,inactive,,inactive
O=[N+]([O-])c1cc(Cl)c(Cl)c(Cl)c1Cl,inactive,inactive,inactive,inactive,,,,,,,inactive,inactive,,inactive,,inactive,inactive,,3.42 µM (active),
CC(=O)SC[C@@H](Cc1ccccc1)C(=O)NCC(=O)OCc1ccccc1,inactive,inactive,inactive,inactive,inactive,,,inactive,inactive,,,inactive,,inactive,inactive,inactive,inactive,inactive,inactive,
NNC(=O)c1cccc(C(=O)NN)c1,27.3 µM (active),inactive,inactive,inactive,inactive,inactive,inactive,inactive,inactive,inactive,inactive,inactive,inactive,inactive,inactive,,inactive,inactive,inactive,
CCN(CCC#N)c1ccc(N=Nc2c(Cl)cc([N+](=O)[O-])cc2Cl)cc1,inactive,27.3 µM (active),inactive,inactive,inactive,,,inactive,inactive,,inactive,,,inactive,,,,,,
C[n+]1ccn(Cc2ccccc2)c1,inactive,inactive,inactive,inactive,inactive,inactive,inactive,,,inactive,inactive,inactive,inactive,inactive,inactive,,inactive,,,
CCC(Cl)C(Cl)C(Cl)CC(Cl)C(Cl)C(C)Cl (stereo not drawn),inactive,inactive,inactive,,inactive,inactive,,,,,inactive,,inactive,38.9 µM (active),,,,inactive,,inactive
